{
  "source": "paper PMC11006913",
  "assay_in_all_cases": "PBM; 200 nM protein, PBS",
  "conditions_in_all_cases": "dsDNA, one strand shown",
  "key": {"VENTX [1]": {"target": "T1, VENTX (Homo sapiens, UniProt O95231 78-163, R121Q)", "T1 sequence": "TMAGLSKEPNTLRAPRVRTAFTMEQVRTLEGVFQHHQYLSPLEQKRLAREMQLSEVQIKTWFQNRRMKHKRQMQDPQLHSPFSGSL"}, "VENTX [2]": {"target": "T2, VENTX (Homo sapiens, UniProt O95231 78-163)", "T2 sequence": "T1 sequence with Q44R"}, "VENTX [3]": {"target": "T3, VENTX (Homo sapiens, UniProt O95231 78-163, Y115F)", "T3 sequence": "T1 sequence with Y38F, Q44R"}, "HOXB6 [4]": {"target": "HOXB6 (Homo sapiens, UniProt P17509 132-218, K202E)", "sequence (P17509 132-218 K202E)": "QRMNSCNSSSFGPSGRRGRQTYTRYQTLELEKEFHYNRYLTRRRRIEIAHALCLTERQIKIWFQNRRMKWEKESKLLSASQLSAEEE"}, "HOXB6 [5]": {"target": "HOXB6 (Homo sapiens, UniProt P17509 132-218)", "sequence (P17509 132-218)": "as the sequence (P17509 132-218 K202E) above, with E71K counted along it"}, "HOXD13 [6]": {"target": "HOXD13 (Homo sapiens, UniProt P35453 263-343, T313R)", "sequence (P35453 263-343 T313R)": "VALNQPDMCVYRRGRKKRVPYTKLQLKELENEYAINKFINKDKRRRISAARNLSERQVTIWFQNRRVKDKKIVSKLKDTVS"}, "NKX2-6 [7]": {"target": "T4, NKX2-6 (Homo sapiens, UniProt A6NCS4 118-204)", "T4 sequence": "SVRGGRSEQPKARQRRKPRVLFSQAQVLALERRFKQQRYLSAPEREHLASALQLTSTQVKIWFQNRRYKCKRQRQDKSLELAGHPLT"}, "HOXD13 [8]": {"target": "HOXD13 (Homo sapiens, UniProt P35453 263-343)", "sequence (P35453 263-343)": "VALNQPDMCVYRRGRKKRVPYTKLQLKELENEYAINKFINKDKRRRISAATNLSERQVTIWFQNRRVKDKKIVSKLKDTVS"}, "HOXD13 [9]": {"target": "HOXD13 (Homo sapiens, UniProt P35453 263-343, T313A)", "sequence (P35453 263-343 T313A)": "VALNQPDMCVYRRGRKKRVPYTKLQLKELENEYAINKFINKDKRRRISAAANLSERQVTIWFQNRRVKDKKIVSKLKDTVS"}, "NKX2-6 [10]": {"target": "T5, NKX2-6 (Homo sapiens, UniProt A6NCS4 118-204, F151L)", "T5 sequence": "T4 sequence with F34L"}, "ALX1 [11]": {"target": "ALX1 (Homo sapiens, UniProt Q15699 118-204, L144V)", "sequence (Q15699 118-204 L144V)": "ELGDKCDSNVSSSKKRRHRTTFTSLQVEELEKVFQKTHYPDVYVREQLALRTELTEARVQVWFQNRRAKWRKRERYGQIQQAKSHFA"}, "ALX1 [12]": {"target": "ALX1 (Homo sapiens, UniProt Q15699 118-204, L144R)", "sequence (Q15699 118-204 L144R)": "as the sequence (Q15699 118-204 L144V) above, with V27R counted along it"}, "ALX1 [13]": {"target": "ALX1 (Homo sapiens, UniProt Q15699 118-204)", "sequence (Q15699 118-204)": "as the sequence (Q15699 118-204 L144V) above, with V27L counted along it"}, "ALX3": {"target": "ALX3 (Homo sapiens, UniProt O95076 139-225, N203Q)", "sequence (O95076 139-225 N203Q)": "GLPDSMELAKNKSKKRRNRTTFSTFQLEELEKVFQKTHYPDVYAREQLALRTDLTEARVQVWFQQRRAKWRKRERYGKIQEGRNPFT"}, "PAX4 [14]": {"target": "T6, PAX4 (Homo sapiens, UniProt O43316 9-242, F177V)", "T6 sequence": "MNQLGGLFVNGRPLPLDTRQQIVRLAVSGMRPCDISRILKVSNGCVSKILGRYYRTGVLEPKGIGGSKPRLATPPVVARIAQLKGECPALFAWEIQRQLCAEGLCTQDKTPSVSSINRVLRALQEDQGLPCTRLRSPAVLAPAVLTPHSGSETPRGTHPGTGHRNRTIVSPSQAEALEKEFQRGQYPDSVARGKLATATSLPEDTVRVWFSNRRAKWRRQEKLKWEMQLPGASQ"}, "PAX4 [15]": {"target": "T7, PAX4 (Homo sapiens, UniProt O43316 9-242, R227W)", "T7 sequence": "T6 sequence with V169F, R219W"}, "HOXA2 [16]": {"target": "HOXA2 (Homo sapiens, UniProt O43364 129-215, R185T)", "sequence (O43364 129-215 R185T)": "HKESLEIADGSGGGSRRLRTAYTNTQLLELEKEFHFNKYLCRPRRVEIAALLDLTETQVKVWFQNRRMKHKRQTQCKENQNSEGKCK"}, "HOXA2 [17]": {"target": "HOXA2 (Homo sapiens, UniProt O43364 129-215, R185K)", "sequence (O43364 129-215 R185K)": "as the sequence (O43364 129-215 R185T) above, with T57K counted along it"}, "HOXA2 [18]": {"target": "HOXA2 (Homo sapiens, UniProt O43364 129-215, Y150S)", "sequence (O43364 129-215 Y150S)": "as the sequence (O43364 129-215 R185T) above, with Y22S, T57R counted along it"}, "HOXA2 [19]": {"target": "HOXA2 (Homo sapiens, UniProt O43364 129-215)", "sequence (O43364 129-215)": "as the sequence (O43364 129-215 R185T) above, with T57R counted along it"}, "HOXC9 [20]": {"target": "HOXC9 (Homo sapiens, UniProt P31274 178-260)", "sequence (P31274 178-260)": "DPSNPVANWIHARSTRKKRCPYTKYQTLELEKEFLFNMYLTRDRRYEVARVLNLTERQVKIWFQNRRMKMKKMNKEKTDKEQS"}, "HOXC9 [21]": {"target": "HOXC9 (Homo sapiens, UniProt P31274 178-260, R193K)", "sequence (P31274 178-260 R193K)": "as the sequence (P31274 178-260) above, with R16K counted along it"}, "HOXC9 [22]": {"target": "HOXC9 (Homo sapiens, UniProt P31274 178-260, R222W)", "sequence (P31274 178-260 R222W)": "as the sequence (P31274 178-260) above, with R45W counted along it"}},
  "note": "Where a chain is given by its changes, count along the chain named.",
  "data": [
    {"sequence": "CCACGCGC", "values": [
      {"measurement": "binding signal", "setting": "VENTX [1]", "result": "8.13 upbm affinity estimate (log intensity, higher = more binding, comparable within an allelic series)"},
      {"measurement": "binding signal", "setting": "VENTX [2]", "result": "8.26 upbm affinity estimate (log intensity, higher = more binding, comparable within an allelic series)"},
      {"measurement": "binding signal", "setting": "VENTX [3]", "result": "8.14 upbm affinity estimate (log intensity, higher = more binding, comparable within an allelic series)"},
      {"measurement": "binding signal", "setting": "HOXB6 [4]", "result": "9.05 upbm affinity estimate (log intensity, higher = more binding, comparable within an allelic series)"},
      {"measurement": "binding signal", "setting": "HOXB6 [5]", "result": "8.96 upbm affinity estimate (log intensity, higher = more binding, comparable within an allelic series)"}
    ]},
    {"sequence": "CCGGGACC", "values": [
      {"measurement": "binding signal", "setting": "VENTX [1]", "result": "8.02 upbm affinity estimate (log intensity, higher = more binding, comparable within an allelic series)"},
      {"measurement": "binding signal", "setting": "VENTX [2]", "result": "8.2 upbm affinity estimate (log intensity, higher = more binding, comparable within an allelic series)"},
      {"measurement": "binding signal", "setting": "VENTX [3]", "result": "7.98 upbm affinity estimate (log intensity, higher = more binding, comparable within an allelic series)"},
      {"measurement": "binding signal", "setting": "HOXD13 [6]", "result": "9.46 upbm affinity estimate (log intensity, higher = more binding, comparable within an allelic series)"},
      {"measurement": "binding signal", "setting": "NKX2-6 [7]", "result": "9.14 upbm affinity estimate (log intensity, higher = more binding, comparable within an allelic series)"},
      {"measurement": "binding signal", "setting": "HOXD13 [8]", "result": "9.43 upbm affinity estimate (log intensity, higher = more binding, comparable within an allelic series)"},
      {"measurement": "binding signal", "setting": "HOXD13 [9]", "result": "9.37 upbm affinity estimate (log intensity, higher = more binding, comparable within an allelic series)"},
      {"measurement": "binding signal", "setting": "NKX2-6 [10]", "result": "9.26 upbm affinity estimate (log intensity, higher = more binding, comparable within an allelic series)"}
    ]},
    {"sequence": "TCGATTAA", "values": [
      {"measurement": "binding signal", "setting": "VENTX [1]", "result": "11.4 upbm affinity estimate (log intensity, higher = more binding, comparable within an allelic series)"},
      {"measurement": "binding signal", "setting": "VENTX [2]", "result": "12.3 upbm affinity estimate (log intensity, higher = more binding, comparable within an allelic series)"},
      {"measurement": "binding signal", "setting": "VENTX [3]", "result": "11.2 upbm affinity estimate (log intensity, higher = more binding, comparable within an allelic series)"}
    ]},
    {"sequence": "AAACTAAT", "values": [
      {"measurement": "binding signal", "setting": "VENTX [1]", "result": "11 upbm affinity estimate (log intensity, higher = more binding, comparable within an allelic series)"},
      {"measurement": "binding signal", "setting": "VENTX [2]", "result": "11.7 upbm affinity estimate (log intensity, higher = more binding, comparable within an allelic series)"},
      {"measurement": "binding signal", "setting": "VENTX [3]", "result": "11 upbm affinity estimate (log intensity, higher = more binding, comparable within an allelic series)"}
    ]},
    {"sequence": "CGTCCTCC", "values": [
      {"measurement": "binding signal", "setting": "VENTX [1]", "result": "8.1 upbm affinity estimate (log intensity, higher = more binding, comparable within an allelic series)"},
      {"measurement": "binding signal", "setting": "VENTX [2]", "result": "8.19 upbm affinity estimate (log intensity, higher = more binding, comparable within an allelic series)"},
      {"measurement": "binding signal", "setting": "VENTX [3]", "result": "8.16 upbm affinity estimate (log intensity, higher = more binding, comparable within an allelic series)"},
      {"measurement": "binding signal", "setting": "ALX1 [11]", "result": "6.55 upbm affinity estimate (log intensity, higher = more binding, comparable within an allelic series)"},
      {"measurement": "binding signal", "setting": "ALX1 [12]", "result": "6.64 upbm affinity estimate (log intensity, higher = more binding, comparable within an allelic series)"},
      {"measurement": "binding signal", "setting": "ALX1 [13]", "result": "6.6 upbm affinity estimate (log intensity, higher = more binding, comparable within an allelic series)"}
    ]},
    {"sequence": "ACATATTA", "values": [
      {"measurement": "binding signal", "setting": "VENTX [1]", "result": "10.6 upbm affinity estimate (log intensity, higher = more binding, comparable within an allelic series)"},
      {"measurement": "binding signal", "setting": "VENTX [2]", "result": "11.3 upbm affinity estimate (log intensity, higher = more binding, comparable within an allelic series)"},
      {"measurement": "binding signal", "setting": "VENTX [3]", "result": "10.4 upbm affinity estimate (log intensity, higher = more binding, comparable within an allelic series)"},
      {"measurement": "binding signal", "setting": "ALX3", "result": "8.55 upbm affinity estimate (log intensity, higher = more binding, comparable within an allelic series)"},
      {"measurement": "binding signal", "setting": "PAX4 [14]", "result": "10.8 upbm affinity estimate (log intensity, higher = more binding, comparable within an allelic series)"},
      {"measurement": "binding signal", "setting": "PAX4 [15]", "result": "11 upbm affinity estimate (log intensity, higher = more binding, comparable within an allelic series)"}
    ]},
    {"sequence": "GCCCCCCC", "values": [
      {"measurement": "binding signal", "setting": "VENTX [1]", "result": "8.24 upbm affinity estimate (log intensity, higher = more binding, comparable within an allelic series)"},
      {"measurement": "binding signal", "setting": "VENTX [2]", "result": "8.18 upbm affinity estimate (log intensity, higher = more binding, comparable within an allelic series)"},
      {"measurement": "binding signal", "setting": "VENTX [3]", "result": "8.34 upbm affinity estimate (log intensity, higher = more binding, comparable within an allelic series)"},
      {"measurement": "binding signal", "setting": "HOXA2 [16]", "result": "7.05 upbm affinity estimate (log intensity, higher = more binding, comparable within an allelic series)"},
      {"measurement": "binding signal", "setting": "HOXA2 [17]", "result": "9.94 upbm affinity estimate (log intensity, higher = more binding, comparable within an allelic series)"},
      {"measurement": "binding signal", "setting": "HOXA2 [18]", "result": "10.3 upbm affinity estimate (log intensity, higher = more binding, comparable within an allelic series)"},
      {"measurement": "binding signal", "setting": "HOXA2 [19]", "result": "7.28 upbm affinity estimate (log intensity, higher = more binding, comparable within an allelic series)"}
    ]},
    {"sequence": "CTAACGAG", "values": [
      {"measurement": "binding signal", "setting": "VENTX [1]", "result": "10.2 upbm affinity estimate (log intensity, higher = more binding, comparable within an allelic series)"},
      {"measurement": "binding signal", "setting": "HOXC9 [20]", "result": "10.9 upbm affinity estimate (log intensity, higher = more binding, comparable within an allelic series)"},
      {"measurement": "binding signal", "setting": "HOXC9 [21]", "result": "10.8 upbm affinity estimate (log intensity, higher = more binding, comparable within an allelic series)"},
      {"measurement": "binding signal", "setting": "HOXC9 [22]", "result": "10.1 upbm affinity estimate (log intensity, higher = more binding, comparable within an allelic series)"}
    ]}
  ]
}
